Laboratory results as given in PubChem BioAssay (NCI).
This is part of a sample that, as a whole, favours compounds with a hit. Of some 83,000 tested, about 20% had one in any assay.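 96-well plates, one dose, 48 hours. Percent growth reported; active if below 10.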 Activity calls are given as the source filed them.

Tests used:
Assay in all cases: NCI-60 one-dose screen, 48 h (100 = growth as untreated, 0 = no growth, -100 = all killed)
Conditions in all cases: 10 µM unless noted
[1] = system: T-47D breast
[2] = system: BT-549 breast
[3] = system: MDA-MB-435 melanoma
[4] = system: SW-620 colon
[5] = system: MCF7 breast
[6] = system: HCC-2998 colon
[7] = system: KM12 colon
[8] = system: HCT-116 colon

Measured: growth

O=C1CCC(N2C(=O)c3cccc(NCCCC4CCN(CCNC(=O)c5cc6c(o5)C(=O)c5ccccc5C6=O)CC4)c3C2=O)C(=O)N1 (stereo not given)
active: [1] -5.59% | [2] -96.2% | [3] -97.1% | [4] -77.9% | [5] -65.4% | [6] -96% | [7] -79.2%

O=c1oc2ccc(Cl)cc2cc1-c1cs/c(=N/N=C\c2ccc(Cl)cc2)n1/N=C/c1ccc(Cl)cc1
inactive: [1] 87.5% | [2] 109% | [3] 103% | [4] 104% | [5] 95.7% | [6] 103% | [7] 107%

OC(c1cccc(OCc2ccccc2)c1)c1nnc(-c2ccccc2)o1 (stereo not given)
inactive: [1] 72.9% | [3] 101% | [4] 104% | [5] 95.1% | [8] 101% | [6] 112% | [7] 90.7%

CC(C)OC(=O)NNC(=O)c1ccncc1
inactive: [1] 106% | [3] 109% | [4] 98.2% | [5] 88% | [8] 97.5% | [6] 119% | [7] 115%

CCNCCNc1cc(-c2cccc(C(F)(F)F)c2)c(C#N)c2nc3ccccc3n12
active: [1] -72.4% | [2] -64.6% | [3] -93.3% | [4] -67.3% | [5] -70% | [6] -80.9% | [7] -75.6%

Cc1cc(C)on1
inactive: [1] 94.4% | [3] 99.5% | [4] 110% | [5] 96.6% | [8] 110% | [6] 94.5%

COc1cc(CNC(=O)/C=C/C=C/c2ccc3c(c2)OCO3)ccc1OCc1cn(-c2ccc(Cl)c(Cl)c2)nn1
active: [1] -4.43% | [2] -8.89% | [3] -18.3% | [4] -33.4% | [5] -46.2% | [7] 1.12%
inactive: [6] 51.1%

COc1ccc(N=c2nc3sc4cc(Cl)ccc4n3c(N)c2C#N)cc1
inactive: [1] 73.7% | [3] 99.6% | [4] 81.1% | [5] 61.2% | [8] 93.7% | [6] 95.5% | [7] 24.7%

Cc1nc(Nc2ccc(S(=O)(=O)Nc3cc(C)on3)cc2)c2ccccc2n1
inactive: [1] 89.1% | [2] 120% | [3] 101% | [4] 109% | [5] 91.9% | [6] 107% | [7] 103%

COc1ccc(C2CC(c3ccc4ccccc4c3)=NN2c2nc(O)c(C3=c4cc(Cl)ccc4=NC3=O)s2)cc1 (stereo not given)
active: [1] -79.9% | [2] -26% | [3] -64.6% | [4] -42.4% | [5] -22.4% | [6] -54.1% | [7] -59.3%

N#Cc1c(N)nc2c(nnn2-c2cccc(Br)c2)c1N
inactive: [1] 67.1% | [2] 97.1% | [3] 108% | [4] 96.9% | [5] 71.4% | [6] 106% | [7] 97%

O=C(NC1CCOCC1)c1ccc2c(c1)CN(c1ncc(Cc3cccc(-n4cccn4)c3)s1)CC2
inactive: [1] 38.9% | [2] 31.1% | [3] 76.3% | [4] 107% | [5] 56.9% | [6] 77% | [7] 84.9%

CCc1nc2ccccc2[nH]1
inactive: [1] 123% | [3] 113% | [4] 104% | [5] 88.7% | [8] 102% | [6] 110% | [7] 113%

Cl.Fc1c[c-]c(-c2ccccn2)c(F)c1.[Pt].c1ccc([PH+](c2ccccc2)c2ccccc2[PH+](c2ccccc2)c2ccccc2)cc1
active: [1] -80.2% | [2] -70.2% | [3] -93.5% | [4] -81.6% | [5] -79.3% | [6] -76.6% | [7] -90.6%

CNC(=O)c1cc(Oc2ccc3nc(Nc4cc(Cl)cc(Cl)c4)ccc3c2)ccn1
inactive: [1] 55.6% | [2] 58.9% | [3] 12.8% | [4] 45.6% | [5] 38.8% | [6] 74.5% | [7] 30.2%

CC1(C)CC(=O)c2c(ccc(C(=O)C[C@H](N)CO)c2N)O1
active: [4] 7.48% | [6] 9.33%
inactive: [1] 53.8% | [2] 25% | [3] 52.3% | [5] 13.3% | [7] 16%

CC(=O)Nc1cccc(C2=CC(c3ccc(C)cc3)n3ncnc3N2)c1 (stereo not given)
inactive: [1] 87.5% | [3] 112% | [4] 102% | [5] 96.9% | [8] 103% | [6] 112% | [7] 97.2%

CCCCN1CCN(c2ccc3nc(-c4ccc5nc(-c6cc(OC)c(OC)c(OC)c6)[nH]c5c4)[nH]c3c2)CC1
inactive: [1] 66% | [2] 80.2% | [3] 53.5% | [4] 60.3% | [5] 19.9% | [6] 100% | [7] 59.3%

COc1ccc(OC)c(/C=C2\COc3ccc(O)cc3C2=O)c1
inactive: [1] 96.7% | [2] 93.5% | [3] 29.1% | [4] 14.3% | [5] 19.7% | [6] 112% | [7] 60.2%

C[C@@H]1CC[C@@H]2[C@@H]1[C@H](OC(=O)/C=C/c1ccccc1)[C@]1(C3CCCCC3)C[C@@H](NC(=O)CO)[C@@]2(C)O1
inactive: [1] 95% | [2] 98.6% | [3] 94.3% | [4] 90% | [5] 89.6% | [6] 95.4% | [7] 103%

N#Cc1c(N)n2c(nc1=Nc1ccc(Cl)cc1)sc1cc(Cl)ccc12
inactive: [1] 73.8% | [3] 102% | [4] 87.9% | [5] 60.5% | [8] 89.1% | [6] 107% | [7] 29.5%

O=C(O)c1ccccc1C(=O)Nc1ccc(Cl)cc1
inactive: [1] 87.2% | [3] 85.7% | [4] 93% | [5] 103% | [8] 96.3% | [6] 92.6% | [7] 85.8%

CCN(CC)CCOc1ccc(/C(=C(\C)c2ccc(F)c(OC)c2)c2ccc(Cl)cc2)cc1
inactive: [1] 18.8% | [2] 59.7% | [3] 15%
active: [4] -7.8% | [5] -3.59% | [6] -33.2% | [7] -3.3%

N#C/C(=C\c1ccc(Br)cc1)n1nnc2cc(Cl)c(Cl)cc21
active: [3] -18.2% | [5] 6.51%
inactive: [1] 18% | [2] 22.5% | [4] 19.2% | [6] 35.3% | [7] 29.7%

COc1ccccc1C(=O)NC(=S)Nc1ccc(-c2nc3ccccc3[nH]2)cc1
inactive: [1] 80.3% | [2] 32.3% | [3] 50.3% | [4] 43.5% | [5] 21.3% | [6] 85.9% | [7] 53.2%

Nc1c(C(=O)Nc2ccccc2)sc2nc3c(cc12)CCCCCC3
active: [3] -17% | [8] 2.39%
inactive: [1] 38.2% | [4] 27.5% | [5] 12.1% | [6] 13.4% | [7] 15.8%

COc1cccc(-c2cnco2)c1OCc1c(C)c(COc2c(OC)cccc2-c2cnco2)c(C)c(COc2c(OC)cccc2-c2cnco2)c1C
inactive: [1] 33.5% | [2] 39.2% | [3] 54.9% | [4] 75% | [5] 65.5% | [6] 99.3% | [7] 64.9%

Fc1ccc(Nc2ccc3cc(OCCCN4CCOCC4)ccc3n2)cc1F
inactive: [1] 43.5% | [2] 68.6% | [3] 59.9% | [4] 10% | [5] 55.7% | [6] 20% | [7] 21.3%

CN1CCN(C2=C(Cl)C(=O)c3ccccc3C2=O)CC1
active: [3] -75%
inactive: [1] 80.8% | [4] 98.8% | [5] 54.9% | [8] 10.2% | [6] 86.5%

CC(=O)C(C(C)=O)c1nc2sc3cc(Cl)ccc3n2c(=N)c1C#N
inactive: [1] 75.8% | [3] 111% | [4] 95.9% | [5] 57.9% | [8] 87.5% | [6] 106% | [7] 82.4%

O=C(c1ccccc1)c1ccc(N2C(=O)C3C4c5ccccc5C(/C=C/C(=O)c5ccccn5)(c5ccccc54)C3C2=O)cc1 (stereo not given)
active: [3] 4.74% | [4] 3.76% | [7] 9.88%
inactive: [1] 27% | [2] 22.2% | [5] 19% | [6] 25.3%

CCN(CC)CCNc1ccc(C)c2sc3cc(C)ccc3c(=O)c12
inactive: [1] 66.5% | [2] 68.3% | [3] 37.3% | [4] 43.6% | [5] 43.7% | [6] 66.4% | [7] 60.1%

Cc1nc2ccccc2c(/C=C/c2ccc(Cl)cc2)c1C(=O)/C=C/c1ccc(Cl)cc1
active: [1] -15.3% | [3] -51.4% | [4] -37.4% | [5] 3.86% | [6] -74.7% | [7] -38.4%

CS(=O)(=O)c1ccc(-c2nc3cc(Cl)ccc3n2CC(=O)NO)cc1
inactive: [2] 97.6% | [3] 106% | [4] 96.2% | [5] 81.3% | [8] 103% | [6] 115% | [7] 93.9%
